For 38 compounds, Potency results are on record in PubChem BioAssay (Tox21).

Results filed as inconclusive are left out. A call without a number means that no potency is given here. The source made the active and inactive calls. Unless noted, calls come from the whole dose curve; as a rule, active = well fitted curve in the direction sought with a large enough effect in the repeat runs; inconclusive = weak or mixed curves; inactive = no such curve, though single readings can be large; an effect the other way counts as inactive or inconclusive.

Test system in one test: not listed separately
In words: qHTS assay to identify small molecule antagonists of the estrogen related receptor (ERR) signaling pathway (AID 1224819; note: nearly all actives have a fitted effect of over 50% in size; note: potency is the fitted concentration of half-maximal effect). To be noted: ERR reporter cell line, luciferase inhibition; series mostly up to 46.1 µM. The method in brief: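 Luminescence readout (One-Glo, 30 min, RT) of ERR cell line after 18 h compound exposure at 37 C; cells seeded 2,000/well, pre-incubated 6 h, compounds pinned from DMSO stocks.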
A general note: In qHTS, concentration-response curves come from the screen itself.
With `CN1Cc2sccc2C(c2ccc(O)c(O)c2)C1` (centres undefined), the Potency result is “inactive”. On the same count and under the same terms, the result for `CC(C)COC(=O)OCN1C(=O)CN(CCN2CC(=O)N(COC(=O)OCC(C)C)C(=O)C2)CC1=O` reads “inactive”; that for `O=Nc1c(-c2c(O)[nH]c3cc(Br)ccc23)[nH]c2ccccc12`, “inactive”; that for `CCCCS(=N)(=O)CC[C@H](N)C(=O)O` (some centres undefined), “inactive”. With `Oc1ccc2ccccc2c1SSc1c(O)ccc2ccccc12`, the Potency was 20.3 µM (active). On to `Nc1nc2c(cnn2CCc2ccccc2)c2nc(-c3ccco3)nn12`, for which the Potency result was “inactive”. On the same count and under the same terms, the result for `NCCCCCCCCCCN` reads “inactive”; that for `NCC(O)(CS(=O)(=O)O)c1ccc(Cl)cc1` (centres undefined), “inactive”. The same measure, in the same setting: the result for `O=C1NC(=O)C(c2ccccc2[N+](=O)[O-])=C1Nc1ccc(O)c(Cl)c1` reads “inactive”. Still for that read-out and setting: the result for `N[C@H](CCCP(=O)(O)O)C(=O)O` reads “inactive”; that for `O=C(c1ccc2c(c1)OCCO2)N1CCCCC1`, “inactive”; that for `COc1cc(/C=C(\C#N)C(=O)c2ccc(O)c(O)c2)cc(I)c1O`, “inactive”.

For `CC(=O)[C@H]1CCC2C3CC=C4C[C@@H](OS(=O)(=O)O)CC[C@]4(C)C3CC[C@@]21C` (some centres undefined), the Potency entry is “inactive”.

As to `NC(=Nc1ccccc1)NC(=O)c1nc(Cl)c(N)nc1N`, the Potency entry is “inactive”.

Test system in the next test: not listed separately
Nature of the test: qHTS assay to identify small molecule agonists of the estrogen related receptor (ERR) signaling pathway (AID 1224820). To be noted: ERR reporter cell line, luciferase agonist mode; series mostly up to 46.1 µM. The method in brief:
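After 6 h plating (2,000 cells/well) and 18 h compound treatment at 37 C, ERR cells were lysed with One-Glo and luminescence read after 30 min at room temperature.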
Consider `c1ccc2c(c1)CCC[C@H]2Nc1nc2ccccc2[nH]1`, for which the Potency result was “inactive”. Same read-out and setting: the result for `O=C(Nc1nc2ccccc2n1CCN1CCOCC1)c1cccc([N+](=O)[O-])c1` reads “inactive”. Turning to `CC#CCOC(=O)c1c(C)nc2sc3c(c2c1N)CCC(O)C3` (centres undefined), the Potency entry is “inactive”. Still for that read-out and setting: the result for `O=c1ccc2ccc(O)c(O)c2o1` reads “inactive”; that for `C[C@@H](N)C1CCC(C(=O)Nc2ccncc2)CC1` (some centres undefined), “inactive”; that for `c1ccc(C(NCc2cccnc2)(c2ccccc2)c2ccccc2)cc1`, “inactive”.

Consider `Cc1nn(-c2ccccc2)c(C)c1/C=N/N1CCN(Cc2ccccc2)CC1`, for which the Potency result was “inactive”.

Regarding `COc1ccc(CCn2nnnc2C2(c3ccc(C)cc3)CC2)cc1`, the Potency entry was “inactive”.

On to `COc1cccc(OC)c1OCCNCC1COc2ccccc2O1` (centres undefined), for which the Potency entry is “inactive”.

Take `Cn1c(=O)c2[nH]c(C3CCCC3)nc2n(C)c1=O`: the Potency entry was “inactive”.

In the case of `Clc1ccc(N2CCN(Cc3c[nH]c4ncccc34)CC2)cc1`, the Potency entry is “inactive”. On the same count and under the same terms, the result for `OC1(c2ccc(Cl)cc2)CCN(Cc2c[nH]c3ccccc23)CC1` reads “inactive”. Still for that read-out and setting: the result for `CN(C)C(=O)[C@H](O)[C@H](Cc1ccccc1)NC(=O)c1cc2cc(Cl)ccc2[nH]1` reads “inactive”. Same read-out and setting: the result for `Nc1nc(OCC2CCCCC2)c2[nH]cnc2n1` reads “inactive”. Take `OC[C@H]1O[C@@H](n2cnc3cncnc32)[C@H](O)[C@@H]1O`: the Potency entry is “inactive”. In the case of `CNC(=O)[C@H]1O[C@@H](n2cnc3c(NCc4cccc(I)c4)ncnc32)[C@H](O)C1O` (some centres undefined), the Potency entry was “inactive”. Regarding `O=c1[nH]c2cc(C(F)(F)F)ccc2n1-c1cc(C(F)(F)F)ccc1O`, the Potency result is “inactive”. Still for that read-out and setting: the result for `O=C(O)c1ccccc1Nc1cccc(OCc2ccc3ccccc3n2)c1` reads “inactive”; that for `O=c1[nH]c(=S)[nH]c(-c2ccccc2)c1Cc1c(O)ccc2ccccc12`, “inactive”; that for `c1ccc(CN2CCC3(CCCc4ccccc43)CC2)cc1`, “inactive”. Still for that read-out and setting: the result for `CC(C)(CO)Cc1cc(C(C)(C)C)c(O)c(C(C)(C)C)c1` reads “inactive”; that for `Nc1nc(SCc2ccc([N+](=O)[O-])cc2)c2ncn([C@@H]3O[C@H](CO)C(O)[C@H]3O)c2n1` (some centres undefined), “inactive”. The same measure, in the same setting: the result for `CC(/C=C/c1cccc(Oc2ccc(F)cc2)c1)N(O)C(N)=O` (centres undefined) reads “inactive”. Take `c1ccc2c(c1)CC(N1CCN(c3cccc4c3OCCO4)CC1)C2`: the Potency entry was “inactive”.

In another test the test system is estrogen-related receptor alpha (ERRalpha) with PGC-1alpha coactivator, human. Nature of the test: qHTS assay to identify small molecule antagonists of the estrogen related receptor signaling pathway with the pleiotropic PPARgamma coactivator (PGC) (AID 1224821; calls by dose curve; note: nearly all actives have a fitted effect of over 50% in size; note: potency is the fitted concentration of half-maximal effect). As to conditions: ERR/PGC reporter cell line, luciferase, antagonist mode; series mostly up to 46.1 µM. The method in brief:
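Luminescence from One-Glo luciferase reagent (30 min, room temperature) measured after 18 h compound treatment at 37 °C. Cells carry the PGC/ERR reporter and were seeded 6 h prior to dosing.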
As for `CN1Cc2sccc2C(c2ccc(O)c(O)c2)C1` (centres undefined), the Potency entry was “inactive”. For the compound `c1ccc2c(c1)CCC[C@H]2Nc1nc2ccccc2[nH]1`, the Potency entry was “inactive”. On the same count and under the same terms, the result for `O=C(Nc1nc2ccccc2n1CCN1CCOCC1)c1cccc([N+](=O)[O-])c1` reads “inactive”; that for `O=Nc1c(-c2c(O)[nH]c3cc(Br)ccc23)[nH]c2ccccc12`, “inactive”; that for `CC#CCOC(=O)c1c(C)nc2sc3c(c2c1N)CCC(O)C3` (centres undefined), “inactive”. On the same count and under the same terms, the result for `CCCCS(=N)(=O)CC[C@H](N)C(=O)O` (some centres undefined) reads “inactive”; that for `O=c1ccc2ccc(O)c(O)c2o1`, “inactive”; that for `C[C@@H](N)C1CCC(C(=O)Nc2ccncc2)CC1` (some centres undefined), 14.4 µM (active). On the same count and under the same terms, the result for `c1ccc(C(NCc2cccnc2)(c2ccccc2)c2ccccc2)cc1` reads 24.6 µM (active); that for `Nc1nc2c(cnn2CCc2ccccc2)c2nc(-c3ccco3)nn12`, “inactive”. Turning to `Cc1nn(-c2ccccc2)c(C)c1/C=N/N1CCN(Cc2ccccc2)CC1`, the Potency result was “inactive”. Still for that read-out and setting: the result for `NCCCCCCCCCCN` reads “inactive”; that for `COc1ccc(CCn2nnnc2C2(c3ccc(C)cc3)CC2)cc1`, “inactive”; that for `COc1cccc(OC)c1OCCNCC1COc2ccccc2O1` (centres undefined), “inactive”. In the case of `Cn1c(=O)c2[nH]c(C3CCCC3)nc2n(C)c1=O`, the Potency result was “inactive”. Consider `Clc1ccc(N2CCN(Cc3c[nH]c4ncccc34)CC2)cc1`, for which the Potency result is “inactive”. Same read-out and setting: the result for `OC1(c2ccc(Cl)cc2)CCN(Cc2c[nH]c3ccccc23)CC1` reads “inactive”; that for `CN(C)C(=O)[C@H](O)[C@H](Cc1ccccc1)NC(=O)c1cc2cc(Cl)ccc2[nH]1`, “inactive”.

As for `Nc1nc(OCC2CCCCC2)c2[nH]cnc2n1`, the Potency result is “inactive”. The same measure, in the same setting: the result for `NCC(O)(CS(=O)(=O)O)c1ccc(Cl)cc1` (centres undefined) reads “inactive”; that for `OC[C@H]1O[C@@H](n2cnc3cncnc32)[C@H](O)[C@@H]1O`, 15 µM (active); that for `CNC(=O)[C@H]1O[C@@H](n2cnc3c(NCc4cccc(I)c4)ncnc32)[C@H](O)C1O` (some centres undefined), “inactive”.

As to `O=C1NC(=O)C(c2ccccc2[N+](=O)[O-])=C1Nc1ccc(O)c(Cl)c1`, the Potency entry is “inactive”. Still for that read-out and setting: the result for `N[C@H](CCCP(=O)(O)O)C(=O)O` reads “inactive”.

`O=c1[nH]c2cc(C(F)(F)F)ccc2n1-c1cc(C(F)(F)F)ccc1O`: the Potency result is “inactive”. The same measure, in the same setting: the result for `O=C(c1ccc2c(c1)OCCO2)N1CCCCC1` reads “inactive”; that for `O=C(O)c1ccccc1Nc1cccc(OCc2ccc3ccccc3n2)c1`, “inactive”. The same measure, in the same setting: the result for `O=c1[nH]c(=S)[nH]c(-c2ccccc2)c1Cc1c(O)ccc2ccccc12` reads “inactive”; that for `c1ccc(CN2CCC3(CCCc4ccccc43)CC2)cc1`, “inactive”; that for `COc1cc(/C=C(\C#N)C(=O)c2ccc(O)c(O)c2)cc(I)c1O`, “inactive”. As for `CC(=O)[C@H]1CCC2C3CC=C4C[C@@H](OS(=O)(=O)O)CC[C@]4(C)C3CC[C@@]21C` (some centres undefined), the Potency entry was “inactive”. Same read-out and setting: the result for `CC(C)(CO)Cc1cc(C(C)(C)C)c(O)c(C(C)(C)C)c1` reads “inactive”; that for `NC(=Nc1ccccc1)NC(=O)c1nc(Cl)c(N)nc1N`, “inactive”; that for `Nc1nc(SCc2ccc([N+](=O)[O-])cc2)c2ncn([C@@H]3O[C@H](CO)C(O)[C@H]3O)c2n1` (some centres undefined), “inactive”. Still for that read-out and setting: the result for `CC(/C=C/c1cccc(Oc2ccc(F)cc2)c1)N(O)C(N)=O` (centres undefined) reads “inactive”; that for `c1ccc2c(c1)CC(N1CCN(c3cccc4c3OCCO4)CC1)C2`, “inactive”.
